Results filed as inconclusive are left out. Active and inactive are the calls of the source. The calls were made as follows, unless noted: active = hit-call score of the fitted dose curve at least 0.9, where 1 is the maximum; inactive = score below 0.9.
Columns and labels:
[1] = read-out: Monokine induced gamma interferon (MIG), CXCL9 (gene 4283); assay: BSK_SAg_MIG: BioMAP Diversity Plus: SAg Assay for Monokine induced gamma interferon (MIG) Biomarker Activity (AID 2283092); conditions: primary human HUVEC with PBMC; actives raise or lower the signal
In short: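 Endothelial cells and PBMC were co-cultured, exposed to test chemicals, and sampled 24 h later. MIG was measured by ELISA, and responses were fitted in both directions relative to DMSO.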

[2] = BSK_SAg_PBMCCytotoxicity: PBMC Cytotoxicity Assessment in the BioMAP Diversity Plus: SAg Assay (AID 2283093); conditions: primary human HUVEC with PBMC;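 also: PBMC viability measured as Alamar Blue reduction fluorescence at 546/580 nm; fitted both ways against DMSO so a hit may be loss or gain of signal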;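 as to AC50: PBMC superantigen activated with SEB plus TSST-1 one hour after compound addition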
In short: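 Alamar Blue reduction (6 h, ex/em 546/580 nm) read after 90 h culture of PBMC pre-dosed 1 h then stimulated with SEB plus TSST-1, 20 ng/mL each. Gain or loss of signal fitted relative to DMSO.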

[3] = read-out: Interleukin-8 (IL8), CXCL8 (gene 3576); assay: BSK_SAg_IL8: BioMAP Diversity Plus: SAg Assay for Interleukin-8 (IL8) Biomarker Activity (AID 2283094); conditions: primary human HUVEC with PBMC; actives raise or lower the signal
In short: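 ELISA readout of IL-8 from a superantigen-activated endothelial/PBMC primary human co-culture, taken 24 h post-dosing and fitted in both directions against DMSO; parallel SRB total-protein staining flags overt cytotoxicity.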

[4] = BSK_SAg_Proliferation: Cell Proliferation Assessment in the BioMAP Diversity Plus: SAg Assay (AID 2283095); conditions: primary human HUVEC with PBMC;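 also: relative cell number as total protein by SRB absorbance in sub-confluent culture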
In short: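 Relative cell number in the endothelial cell/PBMC co-culture was quantified at 96 h by SRB staining (0.1% SRB, 10% TCA fixation, read at 560 nm). Curves were fitted in both directions relative to DMSO baseline.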

[5] = BSK_SAg_SRB: Viability Assessment in the BioMAP Diversity Plus: SAg Assay (AID 2283096); conditions: primary human HUVEC with PBMC;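 also: cells read one day after compound addition; hits may be either gain or loss of signal compared with DMSO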
In short: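 SRB absorbance at 560 nm served as the viability read-out. Cells (HUVEC plus peripheral blood mononuclear cells) were TCA-fixed and stained 24 h post-dosing; activity fitted in both directions against DMSO controls.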

[6] = target: human CYP2A6, CYP2A6 (gene 1548) (UniProt P11509); assay: NVS_ADME_hCYP2A6: NovaScreen (NVS) CYP450-related Enzyme Activity (ADME) Assay for human CYP2A6 (AID 2283099; active = hit-call score of the fitted dose curve at least 0.9, where 1 is the maximum)
Chain of human CYP2A6, CYP2A6 (gene 1548) (P11509 whole entry, looked up): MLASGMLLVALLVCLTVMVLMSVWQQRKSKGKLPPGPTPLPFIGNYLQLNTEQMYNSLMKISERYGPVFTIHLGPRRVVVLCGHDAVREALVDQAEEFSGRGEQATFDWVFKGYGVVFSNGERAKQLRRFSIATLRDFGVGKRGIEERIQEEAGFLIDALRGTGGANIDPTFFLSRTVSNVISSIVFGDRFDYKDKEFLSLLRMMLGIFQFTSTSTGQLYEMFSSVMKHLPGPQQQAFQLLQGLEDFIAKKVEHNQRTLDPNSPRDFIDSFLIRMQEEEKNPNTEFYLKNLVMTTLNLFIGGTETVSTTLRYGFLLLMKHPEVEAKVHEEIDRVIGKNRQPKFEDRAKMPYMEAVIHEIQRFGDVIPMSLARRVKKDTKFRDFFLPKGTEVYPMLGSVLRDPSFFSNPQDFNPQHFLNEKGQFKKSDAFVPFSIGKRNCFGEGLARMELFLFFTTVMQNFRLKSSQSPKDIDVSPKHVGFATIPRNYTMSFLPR
In short: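 Fluorescent substrate turnover by recombinant CYP2A6 (insect cell source), 0.5 h read. Screen: 10 uM, duplicate; threshold hits (e.g. 30% inhibition) → singleton concentration-response, top 20 uM. Positive and negative controls on every plate.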

[7] = target: human CYP19A1, CYP19A1 (gene 1588) (UniProt P11511); assay: NVS_ADME_hCYP19A1: NovaScreen (NVS) CYP450-related Enzyme Activity (ADME) Assay for human CYP19A1 (AID 2283098; active = hit-call score of the fitted dose curve at least 0.9, where 1 is the maximum;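 as to AC50: potency for inhibitors seen as loss of fluorescent enzyme signal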)
Chain of human CYP19A1, CYP19A1 (gene 1588) (P11511 whole entry, looked up): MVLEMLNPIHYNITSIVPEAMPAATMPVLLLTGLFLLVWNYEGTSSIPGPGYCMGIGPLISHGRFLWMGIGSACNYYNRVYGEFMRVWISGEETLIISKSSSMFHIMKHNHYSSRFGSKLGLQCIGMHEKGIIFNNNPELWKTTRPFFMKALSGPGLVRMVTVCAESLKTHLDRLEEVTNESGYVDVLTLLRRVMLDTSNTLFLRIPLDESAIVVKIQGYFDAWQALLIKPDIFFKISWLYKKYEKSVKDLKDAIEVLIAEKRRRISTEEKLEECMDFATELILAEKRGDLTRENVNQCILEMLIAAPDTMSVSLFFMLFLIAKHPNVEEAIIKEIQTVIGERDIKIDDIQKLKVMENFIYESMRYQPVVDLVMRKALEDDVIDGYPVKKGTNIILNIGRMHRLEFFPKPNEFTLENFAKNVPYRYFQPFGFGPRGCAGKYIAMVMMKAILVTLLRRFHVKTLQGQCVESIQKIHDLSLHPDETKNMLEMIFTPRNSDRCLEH
In short: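 Primary testing was in duplicate at a single 10 uM concentration, with actives followed up in concentration-response series. Fluorescence read-out of recombinant enzyme activity at 0.5 h, cell-free. Acetonitrile was the negative-control baseline.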

[8] = target: human CYP1A1, CYP1A1 (gene 1543) (UniProt P04798); assay: NVS_ADME_hCYP1A1: NovaScreen (NVS) CYP450-related Enzyme Activity (ADME) Assay for human CYP1A1 (AID 2283100; active = hit-call score of the fitted dose curve at least 0.9, where 1 is the maximum)
Chain of human CYP1A1, CYP1A1 (gene 1543) (P04798 whole entry, looked up): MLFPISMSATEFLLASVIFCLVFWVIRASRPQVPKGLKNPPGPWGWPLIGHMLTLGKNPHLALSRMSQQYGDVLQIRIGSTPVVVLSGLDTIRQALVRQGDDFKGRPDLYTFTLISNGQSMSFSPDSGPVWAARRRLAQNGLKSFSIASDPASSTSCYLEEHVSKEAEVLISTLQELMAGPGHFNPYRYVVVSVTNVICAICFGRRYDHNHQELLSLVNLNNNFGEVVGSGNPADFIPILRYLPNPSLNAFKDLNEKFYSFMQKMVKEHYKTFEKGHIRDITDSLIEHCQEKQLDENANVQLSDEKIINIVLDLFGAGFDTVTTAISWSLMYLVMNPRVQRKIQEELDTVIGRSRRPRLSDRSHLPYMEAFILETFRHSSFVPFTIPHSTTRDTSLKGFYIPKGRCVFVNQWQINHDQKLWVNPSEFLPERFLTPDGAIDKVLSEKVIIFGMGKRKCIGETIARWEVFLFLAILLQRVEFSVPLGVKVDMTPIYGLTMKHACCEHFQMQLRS
In short: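 Recombinant hCYP1A1 + fluorogenic substrate, cell-free; 1 h; fluorescence read. Single-point 10 uM (duplicate) → concentration series, max 20 uM. Acetonitrile negative control.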

[9] = target: human CYP2B6, CYP2B6 (gene 1555) (UniProt P20813); assay: NVS_ADME_hCYP2B6: NovaScreen (NVS) CYP450-related Enzyme Activity (ADME) Assay for human CYP2B6 (AID 2283101; active = hit-call score of the fitted dose curve at least 0.9, where 1 is the maximum)
Chain of human CYP2B6, CYP2B6 (gene 1555) (P20813 whole entry, looked up): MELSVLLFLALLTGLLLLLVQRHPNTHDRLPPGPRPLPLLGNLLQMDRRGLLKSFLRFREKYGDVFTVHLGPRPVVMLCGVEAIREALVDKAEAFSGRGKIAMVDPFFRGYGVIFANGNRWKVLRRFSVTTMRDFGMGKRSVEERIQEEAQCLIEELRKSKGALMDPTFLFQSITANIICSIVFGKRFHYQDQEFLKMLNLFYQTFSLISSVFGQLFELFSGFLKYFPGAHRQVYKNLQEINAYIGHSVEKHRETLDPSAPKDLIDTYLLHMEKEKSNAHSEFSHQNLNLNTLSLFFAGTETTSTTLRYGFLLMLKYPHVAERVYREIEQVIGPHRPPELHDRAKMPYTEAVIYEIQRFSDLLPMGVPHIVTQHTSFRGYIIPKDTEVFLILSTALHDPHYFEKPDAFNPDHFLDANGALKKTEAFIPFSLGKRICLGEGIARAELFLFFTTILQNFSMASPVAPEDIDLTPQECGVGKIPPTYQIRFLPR
In short: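 Cell-free recombinant enzyme assay with a fluorogenic substrate; fluorescence intensity read 1 hour after dosing. Loss of signal relative to acetonitrile negative control indicates inhibition. Primary screen run in duplicate at 10 uM, actives then tested in concentration series.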

Measured: AC50

O=[N+]([O-])c1ccc(O)c([N+](=O)[O-])c1
not listed: [7] | [8] | [9]
inactive: all other assays above

CC(C)(C)c1cc(O)ccc1O
inactive: [6]
active: [1] 11.4 µM | [2] 3.17 µM | [3] 7.38 µM | [4] 1.94 µM | [5] 15.3 µM

CC(=O)C=C(C)C
inactive: [7]

CC1(C)Cc2cccc(O)c2O1
inactive: [1] | [2] | [3] | [4] | [5]

ClC1(Cl)C2(Cl)C3(Cl)C4(Cl)C(Cl)(Cl)C5(Cl)C3(Cl)C1(Cl)C5(Cl)C24Cl (stereo not given)
inactive: [1] | [2] | [3] | [4] | [8]

Clc1ccc(C2(Cn3cncn3)CC(Br)CO2)c(Cl)c1 (stereo not given)
active: [7] 5.55 µM | [9] 1.16 µM
inactive: [8]

CCSC(C)CC1CC(=O)C(C(CC)=NOC/C=C/Cl)=C(O)C1 (stereo not given)
inactive: [1] | [2] | [3] | [4]
